Test results reported in PubChem BioAssay (NCATS).
Values joined by “and” are separate entries in the source; they are usually repeats but may differ in a detail not shown here. Identical values can stand only once. Results filed as inconclusive are left out. Active and inactive are the calls of the source. Unless noted, the call rests on the fitted dose curve; in most records, active means well fitted curve in the direction sought with a large enough effect; inconclusive means small, poorly fitted or top-dose-only effect, or another doubt; inactive means no such curve, though single readings can be large; an effect the other way counts as inactive or inconclusive.

Tests used:
[1] = Cell Viability - SK-N-SH (AID 435; calls by dose curve; further: potency means the concentration at half of the fitted maximal effect); conditions: SK-N-SH neuroblastoma cell viability qHTS
In short: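 qHTS cytotoxicity: CellTiter-Glo ATP luminescence after 40 h compound exposure of human neuroblastoma SK-N-SH cells at 37 °C. AC50 derived by Hill-equation fitting, with DMSO as basal and 100 uM tamoxifen as full inhibition.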

[2] = Cell Viability - HUV-EC-C (AID 542); conditions: HUV-EC-C endothelial cell viability, qHTS; series mostly up to 92.2 µM;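 further: cells exposed to compound for 40 hours; on the % scale 0 is the no-effect control and ±100 the full control effect; nearly all actives have a fitted effect of over 35% in size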
In short: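 Concentration-dependent ATP loss in HUV-EC-C cells is the measure. Exposure lasts 40 hr at 37 °C; luminescence follows CellTiter-Glo addition, and Hill fits give AC50.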

[3] = Cellular Toxicity (caspase-3) Mesangial (AID 660); conditions: mesangial cells, normalized: DMSO 0%, 100 µM tamoxifen 100%; series mostly up to 91.7 µM;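 further: combined caspase 3 and 7 activity read by Caspase-Glo luminescence; cells exposed to compound for 16 h before the caspase read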
In short: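 AC50 values come from Hill-equation fits of caspase 3/7 activation, measured as Caspase-Glo luminescence in human glomerular mesangial cells exposed to compound for 16 h at 37 °C; 100% set by 100 uM tamoxifen.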

[4] = Cellular Toxicity (caspase-3) H-4-II-E (AID 663); conditions: H-4-II-E rat hepatoma; Potency: caspase-3 activation; series mostly up to 92.2 µM;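 further: cells exposed to compound for 16 hr before readout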
In short: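 H-4-II-E rat hepatoma, 1500 cells/well, 5 hr settle at 37 °C; compound 16 hr, 37 °C, complete medium; Caspase-Glo 3/7, 20 min RT; luminescence. DMSO = 0%, 100 uM tamoxifen = 100%; Hill-equation AC50.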

[5] = Cellular Toxicity (caspase-3) N2a (AID 665); conditions: N2a cells, luminescence, normalized: DMSO 0%, 10 µM staurosporine 100%; series mostly up to 92.2 µM;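 further: compound exposure lasted 16 h at 37 °C before readout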
In short: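 Concentration-response qHTS: compound-induced caspase-3/7 luminescence in N2a cells (16 h, 37 °C), relative to DMSO and 10 uM staurosporine controls; AC50 obtained using the standard Hill equation.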

[6] = Cellular Toxicity (caspase-3) NIH 3T3 (AID 666); conditions: NIH 3T3 caspase-3 activation, apoptosis/toxicity; series mostly up to 92.2 µM;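 further: caspase signal read after 16 h compound exposure; 0% = DMSO basal and 100% = 100 µM tamoxifen stimulation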
In short: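 Activity: caspase-3/7 induction, NIH 3T3 cells, 16 hr treatment at 37°C, luminescent Caspase-Glo detection; AC50 via Hill equation.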

[7] = Cellular Toxicity (caspase-3) Renal Proximal Tubule (AID 667); conditions: renal proximal tubule cells; series mostly up to 91.7 µM;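 further: cells exposed to compound for 16 hours at 37 °C before detection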
In short: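 Caspase 3/7 activation measured by luminescent aminoluciferin release in primary rat proximal tubule cells after 16 hr compound exposure at 37 °C. AC50 from Hill-fitted concentration-response, scaled between DMSO and 10 uM staurosporine.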

[8] = MultiTox-Fluor Cytotoxicity Assay - LYMP1-001 - Live Cells (AID 947); conditions: LYMP1-001 lymphoblastoid cells, live-cell protease fluorescence viability; series mostly up to 92.2 µM;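 further: 0% = DMSO only and full inhibition = tetraoctylammonium bromide control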
[9] = Cell Viability - LYMP2-011 (AID 969); conditions: LYMP2-011 lymphoblastoid cells viability; series mostly up to 92.2 µM;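 further: 0% = DMSO only and full inhibition = 92 µM tetraoctylammonium bromide; nearly all actives have a fitted effect of over 60% in size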
In short: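 Cells seeded at 2500 per well rest 5 hr before compound addition, then incubate 24 hr at 37 C. CellTiter-Glo reagent is added for 30 min at room temperature before luminescence detection.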

[10] = Cell Viability - LYMP2-015 (AID 971); conditions: LYMP2-015 lymphoblastoid cell viability; series mostly up to 92.2 µM;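 further: 0% = DMSO only and full effect = 92 µM tetraoctylammonium bromide; nearly all actives have a fitted effect of over 55% in size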
In short: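 AC50 values reflect Hill-model fits of ATP-based luminescence (CellTiter-Glo) from a human lymphoblastoid line, 2500 cells/well, treated 24 hr at 37 C.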

[11] = Cell Viability - LYMP2-021 (AID 974); conditions: LYMP2-021 lymphoblastoid cells viability; series mostly up to 92.2 µM;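 further: compound exposure lasts 24 hours at 37 °C; on the % scale 0 is the no-effect control and ±100 the full control effect; nearly all actives have a fitted effect of over 55% in size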
In short: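 In qHTS format, compounds are tested against 2500 lymphoblastoid cells per well for 24 h; viable cell number is inferred from ATP-driven luciferase light, and Hill-equation fitting yields AC50 values.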

[12] = Cell Viability - LYMP2-006 (AID 978); conditions: LYMP2-006 lymphoblastoid cell viability, qHTS; series mostly up to 92.2 µM; further: on the % scale 0 is the no-effect control and ±100 the full control effect; nearly all actives have a fitted effect of over 60% in size
In short: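 Potency values are Hill-fit AC50s for decreases in intracellular ATP (CellTiter-Glo luminescence). LYMP2-006 lymphoblastoid cells, 2500 per well, were exposed to compound in complete culture medium for 24 hr at 37 C.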

[13] = Cell Viability - LYMP2-024 (AID 988); conditions: LYMP2-024 lymphoblastoid cell viability; series mostly up to 92.2 µM;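 further: plate controls were DMSO only for no effect and 92 µM tetraoctylammonium bromide for full effect; nearly all actives have a fitted effect of over 60% in size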
In short: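 Cells at 2500 per well received compound for 24 hr after a 5 hr settling period. Viability was scored by CellTiter-Glo luminescence, with AC50 from Hill fits.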

[14] = target: Retinoic acid receptor RXR-alpha (Homo sapiens) (UniProt P19793); assay: qHTS assay for small molecule antagonists of retinoid X receptor alpha signaling (AID 588546; active means well fitted inhibition curve with a large enough effect in the signal ratio, with a control signal flat, not every such curve was filed as active; the % refers to the signal ratio;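 further: cells stimulated with 9-cis-retinoic acid as agonist; on the % scale 0 is the no-effect control and ±100 the full control effect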); conditions: HEK293T RXRa-UAS-bla, beta-lactamase ratio, antagonist mode
Chain of Retinoic acid receptor RXR-alpha (Homo sapiens) (P19793 whole entry, looked up): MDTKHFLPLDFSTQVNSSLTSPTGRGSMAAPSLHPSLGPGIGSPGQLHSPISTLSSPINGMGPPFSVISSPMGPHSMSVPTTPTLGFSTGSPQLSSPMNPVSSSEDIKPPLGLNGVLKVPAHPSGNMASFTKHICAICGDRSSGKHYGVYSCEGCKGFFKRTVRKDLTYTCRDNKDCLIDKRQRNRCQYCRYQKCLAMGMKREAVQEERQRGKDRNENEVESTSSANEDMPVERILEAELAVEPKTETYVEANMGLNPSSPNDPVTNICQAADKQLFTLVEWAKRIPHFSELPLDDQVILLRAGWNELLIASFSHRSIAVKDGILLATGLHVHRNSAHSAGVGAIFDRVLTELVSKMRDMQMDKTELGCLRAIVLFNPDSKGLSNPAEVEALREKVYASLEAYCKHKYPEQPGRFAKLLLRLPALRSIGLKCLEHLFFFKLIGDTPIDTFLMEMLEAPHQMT
In short: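 Beta-lactamase reporter inhibition, read as CCF4 fluorescence ratio (ex 405, em 460/530 nm) after 2 h at RT. HEK293T UAS-bla cells, 2500/well, were stimulated with 9-cis-RA at 500 or 100 nM final alongside test compound for 18 h at 37 C.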

[15] = qHTS assay for small molecule agonists of the antioxidant response element (ARE) signaling pathway measured by Nrf2-dependant transcriptional activity (AID 720636; active means well fitted curve in the direction sought with a large enough effect in the repeat runs; an effect the other way counts as inactive or inconclusive;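 further: HepG2 cells with an ARE-driven luciferase reporter; % of control where 0% means no effect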); conditions: ARE-luc HepG2, Nrf2 luciferase reporter, 16 h; series mostly up to 92.4 µM
In short: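 ONE-Glo luminescence, read 30 min after reagent addition at room temperature, reflected ARE reporter activity in HepG2 cells that had been incubated with compound for 16 hr at 37 C in 1% dialyzed FBS.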

[16] = qHTS assay for cell viability of the p53RE-bla HCT-116 cell line (AID 743292); conditions: p53RE-bla HCT-116 viability, ATP luminescence, 16 h; series mostly up to 95 µM; further: on the % scale 0 is the no-effect control and ±100 the full control effect; nearly all actives have a fitted effect of over 55% in size
In short: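 After plating at 4,000 cells per well and a 5 h rest at 37 C, HCT-116 cells carrying p53RE-bla received test chemicals in DMSO. Sixteen hours later at 37 C, CellTiter-Glo was added and luminescence recorded following 30 min at room temperature.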

[17] = Cell Viability - LYMP2-009 (AID 968); conditions: LYMP2-009 lymphoblastoid cell viability; series mostly up to 92.2 µM;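 further: 0% = DMSO alone and the full-kill end = tetraoctylammonium bromide at 92 µM; nearly all actives have a fitted effect of over 55% in size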
[18] = Cell Viability - LYMP2-013 (AID 970); conditions: LYMP2-013 lymphoblastoid cells viability; series mostly up to 92.2 µM
In short: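 In complete culture medium, human lymphoblastoid cells were dosed for 24 hr at 37 C, with tetraoctylammonium bromide (6.4pM to 92 uM) as positive control. Viability reflects luciferase-based ATP signal; AC50 derived from concentration-response curves.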

[19] = Cell Viability - LYMP2-002 (AID 977); conditions: LYMP2-002 lymphoblastoid cell viability, qHTS; series mostly up to 92.2 µM;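 further: compound exposure lasted 24 h at 37 °C; plate controls were DMSO only for no effect and 92 µM tetraoctylammonium bromide for full effect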
In short: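 Human lymphoblastoid cells, 2500/well, complete medium; 5 h 37 C settle; compound 24 h 37 C; CellTiter-Glo, 30 min RT; luminescence. Decrease in ATP = cytotoxicity; AC50 via Hill equation.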

[20] = Cell Viability - LYMP2-022 (AID 987); conditions: LYMP2-022 lymphoblastoid cell viability; series mostly up to 92.2 µM
In short: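 In this qHTS cytotoxicity screen, compound titrations were incubated 24 hr at 37 C with human lymphoblastoid cells in complete medium. Luciferase-based ATP luminescence provided the viability signal.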

ClCCOCCCl
inactive: Potency [1] > 92 µM | Potency [2] | outcome [3] | Potency [4] | outcome [5] | Potency [6] | outcome [7] | outcome [8] | Potency [9] | Potency [10] | Potency [11] | Potency [12] | Potency [13] | max response [14] 4.16% | Potency [15] | Potency [16]

CCCCCc1cc(O)cc(O)c1
inactive: Potency [1] > 92 µM | Potency [2] | outcome [3] | Potency [4] | outcome [5] | Potency [6] | outcome [7] | outcome [8] | Potency [17] | Potency [18] | Potency [11] | Potency [19] | Potency [20] | Potency [13] | max response [14] -16.8% | Potency [15] | Potency [16]

CC(C)CC(C)N (stereo not drawn)
inactive: Potency [1] > 92 µM | Potency [2] | outcome [3] | Potency [4] | outcome [5] | Potency [6] | outcome [7] | outcome [8] | Potency [11] | Potency [19] | Potency [20] | Potency [13] | max response [14] 1.28% | Potency [15] | Potency [16]

Cc1cc(Cl)ccc1O
inactive: Potency [1] > 92 µM | Potency [2] | outcome [3] | Potency [4] | outcome [5] | Potency [6] | outcome [8] | Potency [17] | Potency [9] | Potency [18] | Potency [10] | Potency [11] | Potency [19] | Potency [12] | Potency [20] | max response [14] -5.53% | Potency [15]

C[N+](=O)[O-]
inactive: Potency [1] > 92 µM | Potency [2] | outcome [3] | Potency [4] | outcome [5] | outcome [7] | outcome [8] | Potency [17] | Potency [9] | Potency [18] | Potency [10] | Potency [11] | Potency [19] | Potency [12] | Potency [13] | max response [14] 4.36% | Potency [15] | Potency [16]

CC(=O)NNc1ccccc1
inactive: Potency [1] > 92 µM | Potency [2] | outcome [3] | Potency [4] | outcome [5] | Potency [6] | outcome [7] | outcome [8] | Potency [17] | Potency [9] | Potency [10] | Potency [11] | Potency [19] | Potency [12] | Potency [20] | max response [14] -22.9% | Potency [15]

CN(C)N=O
inactive: Potency [1] > 92 µM | Potency [2] | outcome [3] | Potency [4] | outcome [5] | Potency [6] | outcome [7] | outcome [8] | Potency [17] | Potency [9] | Potency [18] | Potency [10] | Potency [11] | Potency [19] | Potency [12] | Potency [20] | Potency [13] | Potency [16]

FC(Cl)(Cl)Cl
inactive: Potency [1] > 92 µM | Potency [2] | outcome [3] | Potency [4] | outcome [5] | Potency [6] | outcome [7] | outcome [8] | Potency [17] | Potency [9] | Potency [18] | Potency [10] | Potency [11] | Potency [12] | Potency [20] | max response [14] -1.5% | Potency [15] | Potency [16]

O=[N+]([O-])c1cc(Cl)c(Cl)cc1Cl
inactive: Potency [1] > 92 µM | Potency [2] | outcome [3] | Potency [4] | outcome [5] | Potency [6] | outcome [7] | outcome [8] | Potency [17] | Potency [9] | Potency [18] | Potency [10] | Potency [11] | Potency [19] | Potency [12] | Potency [20] | Potency [13] | max response [14] 7.08% | Potency [16]

Cc1ccc(N)cc1C
inactive: Potency [1] > 92 µM | Potency [4] | outcome [5] | Potency [6] | outcome [7] | outcome [8] | Potency [17] | Potency [9] | Potency [18] | Potency [10] | Potency [11] | Potency [19] | Potency [12] | Potency [20] | Potency [13] | max response [14] -2% | Potency [15] | Potency [16]

O=[N+]([O-])c1ccc(Cl)c(Cl)c1Cl
inactive: Potency [1] > 92 µM | Potency [2] | outcome [3] | Potency [6] | outcome [7] | outcome [8] | Potency [17] | Potency [9] | Potency [18] | Potency [10] | Potency [19] | Potency [12] | Potency [13] | max response [14] 7.17% | Potency [15] | Potency [16]

Nc1ccc(Cc2ccc(N)cc2)cc1
inactive: Potency [1] > 92 µM | Potency [2] | outcome [3] | Potency [4] | Potency [6] | outcome [7] | outcome [8] | Potency [17] | Potency [9] | Potency [18] | Potency [10] | Potency [11] | Potency [19] | Potency [13] | max response [14] -0.525% and -18.2%

ClC(Cl)C(Cl)Cl
inactive: Potency [1] > 92 µM | Potency [2] | outcome [3] | Potency [4] | outcome [5] | outcome [8] | Potency [18] | Potency [10] | Potency [11] | Potency [19] | Potency [20] | Potency [13] | max response [14] 4.18% | Potency [15]

O=[N+]([O-])c1ccc2c3c(cccc13)CC2
inactive: Potency [1] > 92 µM | Potency [2] | Potency [4] | outcome [5] | outcome [7] | Potency [17] | Potency [18] | Potency [10] | Potency [11] | Potency [19] | Potency [12] | Potency [20] | Potency [13] | max response [14] 28.1% and 10.3% | Potency [15] | Potency [16]

NC1CCC(CC2CCC(N)CC2)CC1 (stereo not drawn)
inactive: Potency [1] > 92 µM | Potency [2] | outcome [3] | Potency [4] | Potency [6] | outcome [7] | outcome [8] | Potency [17] | Potency [9] | Potency [18] | Potency [10] | Potency [11] | Potency [19] | Potency [12] | Potency [13] | max response [14] -0.208% and 1.62% | Potency [16]

CC(C)(Cl)Cl
inactive: Potency [1] > 92 µM | Potency [4] | Potency [6] | outcome [7] | outcome [8] | Potency [17] | Potency [9] | Potency [18] | Potency [10] | Potency [11] | Potency [19] | Potency [12] | Potency [20] | Potency [13] | max response [14] 3.57% | Potency [15] | Potency [16]
